Measured values published in PubChem BioAssay (Tox21).
Values without a mark were called inactive. Records with an inconclusive call do not appear. Where a call stands in place of a potency, no number is given. Activity calls are given as the source filed them. Unless noted, calls come from the whole dose curve; as a rule, active = well fitted curve in the direction sought with a large enough effect in the repeat runs; inconclusive = weak or mixed curves; inactive = no such curve, though single readings can be large; an effect the other way counts as inactive or inconclusive.

What was measured:
[1] = qHTS RealTime-Glo MT Cell Viability Assay in HEK293 cells - 8 hour (AID 1224887); note: top concentration of the series differs between compounds; nearly all actives have a fitted effect of over 50% in size
How it was run: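 Luminescence readout at each listed time point; HEK293, 600 cells/well, RealTime-Glo MT reagent added with cells; compounds pinned (23 nL in DMSO) after 5 h at 37 C; continuous culture at 37 C.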

[2] = A CellTox Green Cytotoxicity Assay to monitor cytotoxicity in HEK293 cells - 16 hour (AID 1224888); note: nearly all actives have a fitted effect of over 35% in size
How it was run: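 Read-out: fluorescence of a cell-impermeant cyanine dye staining DNA of dead cells, proportional to cytotoxicity. HEK293, 600 cells/well with reagent, compound (23 nL DMSO) added after 5 h; reads at 0, 8, 16, 24, 32, 40 h.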

[3] = qHTS RealTime-Glo MT Cell Viability Assay in HepG2 cells - 0 hour (AID 1224889); note: nearly all actives have a fitted effect of over 50% in size
How it was run: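 Cells + NanoLuc/prosubstrate dispensed (600 cells/well) → 5 h at 37 C/5% CO2 → compounds in DMSO transferred → 40 h incubation at 37 C, luminescence read at 0, 8, 16, 24, 32, 40 h.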

[4] = A CellTox Green Cytotoxicity Assay to monitor cytotoxicity in HepG2 cells - 8 hour (AID 1224890); note: nearly all actives have a fitted effect of over 45% in size
How it was run: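 HepG2, 600 cells/well premixed w/ CellTox Green; 5 h settle, 37 C/5% CO2; pintool cpd add (DMSO); 37 C, 40 h; fluorescence read at 0, 8, 16, 24, 32, 40 h.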

[5] = qHTS assay to identify small molecule antagonists of the estrogen receptor alpha (ER-alpha) signaling pathway using the BG1 cell line in the presence of 0.1 nM 17-beta-estradiol - cell viability counter screen (AID 1259241); note: nearly all actives have a fitted effect of over 40% in size
How it was run: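 Cells were plated and left 24 hr, compounds in DMSO were pinned in, 17beta-estradiol was added to 0.1 nM final, and after 22 hr CellTiter-Fluor reagent was added for 30 min before fluorescence was read.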

[6] = qHTS assay to identify small molecule antagonists of the androgen receptor (AR) signaling pathway using the MDA cell line in the presence of 0.5 nM R1881 - cell viability counter screen (AID 1259242); note: nearly all actives have a fitted effect of over 45% in size
How it was run: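 Live-cell protease fluorescence, CellTiter-Fluor, 30 min at 37C. Cells: MDA-kb2, 3,000/well, preincubated 5 hr. Compounds plus 0.5 nM R1881 final, 16 hr, 37C, 0% CO2.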

[7] = target: Estrogen receptor (Homo sapiens) (UniProt P03372); assay: qHTS assay to identify small molecule antagonists of the estrogen receptor alpha (ER-alpha) signaling pathway using the BG1 cell line in the presence of 0.1 nM 17-beta-estradiol (AID 1259244); note: nearly all actives have a fitted effect of over 50% in size
Sequence of Estrogen receptor (Homo sapiens) (P03372 whole entry, looked up): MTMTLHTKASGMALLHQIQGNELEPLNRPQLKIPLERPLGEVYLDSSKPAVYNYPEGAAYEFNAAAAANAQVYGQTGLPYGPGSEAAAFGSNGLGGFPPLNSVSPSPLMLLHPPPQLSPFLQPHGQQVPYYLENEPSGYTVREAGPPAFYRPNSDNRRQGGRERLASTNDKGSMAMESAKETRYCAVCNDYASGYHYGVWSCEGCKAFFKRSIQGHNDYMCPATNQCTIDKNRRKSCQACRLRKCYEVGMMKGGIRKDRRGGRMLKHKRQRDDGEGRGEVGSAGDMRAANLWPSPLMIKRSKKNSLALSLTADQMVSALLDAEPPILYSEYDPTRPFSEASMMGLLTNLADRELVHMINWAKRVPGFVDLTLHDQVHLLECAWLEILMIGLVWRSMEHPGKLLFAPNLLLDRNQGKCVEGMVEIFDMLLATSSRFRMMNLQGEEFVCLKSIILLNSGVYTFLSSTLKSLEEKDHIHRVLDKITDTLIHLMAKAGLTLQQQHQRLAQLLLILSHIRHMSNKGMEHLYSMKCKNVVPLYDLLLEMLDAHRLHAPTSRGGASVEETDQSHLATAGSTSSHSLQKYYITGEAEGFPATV
How it was run: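 Luminescence after ONE-Glo (30 min, room temperature) measured ERE-luciferase activity in VM7Luc4E2 cells treated 22 h with compound and 0.1 nM final 17beta-estradiol as stimulator.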

[8] = qHTS assay to identify small molecule HDAC inhibitors (AID 1259364);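 note: wild-type HCT-116 cells with endogenous class I/II HDAC activity; top concentration of the series differs between compounds; nearly all actives have a fitted effect of over 45% in size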
How it was run: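 HCT-116 (wild type), 1,500 cells/well, overnight; compound 2 hr 37C 5% CO2; HDAC-Glo I/II reagent 30 min RT; luminescence readout.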

[9] = qHTS assay to identify small molecule HDAC inhibitors - cell viability counter screen (AID 1259365); note: series mostly up to about 92 µM; nearly all actives have a fitted effect of over 50% in size
How it was run: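 Counter screen in wild-type HCT-116 cells: compounds dissolved in DMSO are pin-transferred onto overnight-plated cells and left 2hr at 37C. ATP-based CellTiter-Glo luminescence then measures viable cells.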

[10] = qHTS assay to identify small molecule agonists of the sonic hedgehog signaling (Shh) pathway - cell viability counter screen (AID 1259366); note: nearly all actives have a fitted effect of over 50% in size
How it was run: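 Cells are plated at 2,000 per well and left 4hr at 37C, 5% CO2 before compound addition. After 23hr of treatment, CellTiter-Fluor reagent is added for 1hr at 37C and fluorescence is measured.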

[11] = qHTS assay to identify small molecule antagonists of the sonic hedgehog signaling (Shh) pathway - cell viability counter screen (AID 1259367); note: nearly all actives have a fitted effect of over 55% in size
How it was run: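 CellTiter-Fluor signal in conditioned medium-stimulated 3T3 Gli1-Luc cells, 23 hr compound exposure, 37C.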

[12] = qHTS assay to identify small molecule agonists of the sonic hedgehog signaling (Shh) pathway (AID 1259368; calls by dose curve;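 note: NIH/3T3-derived 3T3Gli1-Luc cells carrying a stable Gli1-driven firefly luciferase reporter; series mostly up to about 92 µM; nearly all actives have a fitted effect of over 15% in size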)
How it was run: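 Read-out: firefly luciferase luminescence from a Gli1 response element reporter stably integrated in NIH/3T3-derived 3T3Gli1-Luc cells, measured 30 min at room temperature after reagent addition. Compound exposure lasted 24 hr at 37 C, 5% CO2.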

[13] = qHTS assay to identify small molecule antagonists of the sonic hedgehog signaling (Shh) pathway (AID 1259369; calls by dose curve; note: nearly all actives have a fitted effect of over 45% in size; note: potency is the fitted concentration of half-maximal effect)
How it was run: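 Luminescence readout: firefly Luc under Gli1 response element in 3T3Gli1-Luc cells (NIH/3T3 clone). Antagonist mode, stimulation by conditioned medium; compound exposure 24hr at 37 C, 5% CO2.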

[14] = target: Estrogen receptor beta (Homo sapiens) (UniProt Q92731); assay: qHTS assay to identify small molecule agonists of the estrogen receptor beta (ER-beta) signaling pathway (AID 1259377; active = well fitted activation curve with a large enough effect in the signal ratio in the repeat runs, not every such curve was filed as active; the % refers to the signal ratio)
Sequence of Estrogen receptor beta (Homo sapiens) (Q92731 whole entry, looked up, the tested form may be a part): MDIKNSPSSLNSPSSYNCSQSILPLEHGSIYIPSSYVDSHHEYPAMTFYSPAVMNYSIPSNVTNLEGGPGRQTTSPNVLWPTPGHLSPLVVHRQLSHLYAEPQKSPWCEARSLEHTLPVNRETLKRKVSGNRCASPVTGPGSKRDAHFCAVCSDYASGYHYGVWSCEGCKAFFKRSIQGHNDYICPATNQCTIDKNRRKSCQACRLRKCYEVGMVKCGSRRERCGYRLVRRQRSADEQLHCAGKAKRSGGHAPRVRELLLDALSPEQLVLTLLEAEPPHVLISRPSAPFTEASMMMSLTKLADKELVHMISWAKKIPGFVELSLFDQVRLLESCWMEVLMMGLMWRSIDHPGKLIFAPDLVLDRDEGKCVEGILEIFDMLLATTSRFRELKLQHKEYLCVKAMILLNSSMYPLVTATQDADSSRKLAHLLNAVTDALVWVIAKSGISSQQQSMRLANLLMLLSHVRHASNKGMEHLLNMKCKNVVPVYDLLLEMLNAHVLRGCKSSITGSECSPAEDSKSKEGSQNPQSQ
How it was run: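 Agonist mode cell assay in GripTite HEK293T cells expressing an ER-beta fusion that drives beta-lactamase from an Upstream Activator Sequence; 16 hr compound exposure at 37C, then 2 h LiveBLAzer B/G FRET substrate at room temperature, fluorescence read-out.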

[15] = target: Estrogen receptor beta (Homo sapiens) (UniProt Q92731); assay: qHTS assay to identify small molecule antagonists of the estrogen receptor beta (ER-beta) signaling pathway (AID 1259378; active = well fitted inhibition curve with a large enough effect in the signal ratio in the repeat runs, not every such curve was filed as active; the % refers to the signal ratio)
How it was run: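 Antagonist mode: compounds added to beta-lactamase reporter HEK293T ER-beta-UAS cells stimulated with E2 (1nM final), 16 hr at 37C. LiveBLAzer B/G FRET substrate, 2 hours room temperature, fluorescence read-out.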

[16] = qHTS assay to identify small molecule agonists of the androgen receptor (AR) signaling pathway in the presence of an antagonist - cell viability counter screen (AID 1259379);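 note: MDA-kb2 human breast cancer cells carrying an MMTV luciferase reporter; series mostly up to about 92 µM; nearly all actives have a fitted effect of over 25% in size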
How it was run: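 Viability counter screen: CellTiter-Fluor fluorescence, measured in the same wells as the luciferase read-out. MDA-kb2 cells, 3,000/well, with nilutamide at 3.0uM final and compounds at 15 concentrations, 16 hr at 37C, 0% CO2.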

[17] = qHTS assay to identify small molecule agonists of the estrogen receptor beta (ER-beta) signaling pathway - cell viability counter screen (AID 1259380); note: nearly all actives have a fitted effect of over 30% in size
How it was run: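 Luminescence read-out (CellTiter-Glo, 30 min, room temp) taken in the same wells as the beta-lactamase reporter assay; ER-beta-UAS-bla HEK293T cells exposed to DMSO-dissolved compounds for 16 hr at 37C in 2% charcoal-stripped FBS medium.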

[18] = qHTS RealTime-Glo MT Cell Viability Assay in HEK293 cells - 24 hour (AID 1224886)
How it was run: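 Tox21 10K qHTS, HEK293, 600 cells/well, RealTime-Glo reagent co-dispensed with cells; 5 h preincubation, compound by pintool, 37 C, luminescence at 0–40 h.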

[19] = qHTS assay to identify small molecule phospholipidosis (PLD) inducers (AID 1259344; active = well fitted curve in the direction sought with a large enough effect; an effect the other way counts as inactive or inconclusive)
How it was run: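 Accumulated phospholipid, stained red by LipidTOX during 24 h compound treatment of HepG2 cells at 37 C, is quantified from images as pit number and intensity, normalised per cell using Hoechst-stained nuclei.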

[20] = target: Androgen receptor (Homo sapiens) (UniProt P10275); assay: qHTS assay to identify small molecule antagonists of the androgen receptor (AR) signaling pathway using the MDA cell line in the presence of 0.5 nM R1881 (AID 1259243); note: nearly all actives have a fitted effect of over 50% in size
Sequence of Androgen receptor (Homo sapiens) (P10275 whole entry, looked up): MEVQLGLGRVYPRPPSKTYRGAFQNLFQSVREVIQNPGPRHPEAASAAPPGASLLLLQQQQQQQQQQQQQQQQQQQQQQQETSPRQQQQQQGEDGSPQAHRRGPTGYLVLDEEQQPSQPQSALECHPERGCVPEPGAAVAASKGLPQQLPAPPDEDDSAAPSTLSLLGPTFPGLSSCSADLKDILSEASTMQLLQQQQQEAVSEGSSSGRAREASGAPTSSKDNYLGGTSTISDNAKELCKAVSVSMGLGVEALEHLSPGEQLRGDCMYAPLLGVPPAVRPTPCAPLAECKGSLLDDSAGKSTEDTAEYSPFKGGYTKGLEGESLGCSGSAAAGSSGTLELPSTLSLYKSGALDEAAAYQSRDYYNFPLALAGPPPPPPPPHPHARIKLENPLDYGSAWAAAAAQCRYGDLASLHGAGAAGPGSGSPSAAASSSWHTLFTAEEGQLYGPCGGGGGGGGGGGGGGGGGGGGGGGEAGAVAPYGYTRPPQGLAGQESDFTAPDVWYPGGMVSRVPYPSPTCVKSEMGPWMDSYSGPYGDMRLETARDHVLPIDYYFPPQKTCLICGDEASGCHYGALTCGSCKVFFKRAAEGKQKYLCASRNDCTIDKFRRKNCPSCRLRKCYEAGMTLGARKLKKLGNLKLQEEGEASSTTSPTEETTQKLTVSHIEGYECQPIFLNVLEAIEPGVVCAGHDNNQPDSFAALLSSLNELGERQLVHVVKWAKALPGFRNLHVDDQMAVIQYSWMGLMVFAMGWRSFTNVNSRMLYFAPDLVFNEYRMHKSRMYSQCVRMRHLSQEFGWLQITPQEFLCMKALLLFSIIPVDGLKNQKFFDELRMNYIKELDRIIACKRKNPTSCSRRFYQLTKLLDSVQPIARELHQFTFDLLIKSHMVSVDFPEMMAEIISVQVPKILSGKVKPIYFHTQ
How it was run: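 MDA-kb2, MMTV-luc (AR/GR elements); 3,000 cells/well; cpd + 0.5 nM R1881 final; 16 hr 37C, 0% CO2; ONE-Glo 30 min RT; luminescence.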

Compound | Potency [1] | Potency [2] | Potency [3] | Potency [4] | Potency [5] | Potency [6] | Potency [7] | Potency [8] | outcome [9] | Potency [10] | Potency [11] | outcome [12] | Potency [13] | Potency [14] | outcome [15] | Potency [16] | outcome [17] | Potency [18] | outcome [19] | outcome [20]
COC(=O)CCC(=O)O | inactive | inactive | inactive | inactive | inactive | inactive | inactive | inactive | inactive | inactive | inactive | inactive | inactive | inactive | inactive | inactive | inactive |  |  | 
Nc1cc(Cl)cc(S(=O)(=O)O)c1O | inactive |  | inactive |  | inactive | inactive | inactive | inactive | inactive | inactive | inactive | inactive | inactive |  |  | inactive | inactive | inactive |  | 
Cc1oc(=O)oc1CN1CCN(c2cc3c(cc2F)c(=O)c(C(=O)O)c2n3C(C)S2)CC1 (stereo unspecified) | inactive |  | inactive |  | inactive | inactive | inactive |  | inactive | inactive | inactive | inactive |  | inactive |  | inactive | inactive | inactive | inactive | 
COC(/C=C(\C)CCC=C(C)C)OC | inactive |  | inactive | inactive | inactive | inactive |  | inactive | inactive | inactive |  | inactive | inactive | inactive | inactive | inactive | inactive | inactive |  | 
C1CCN2C[C@@H]3C[C@@H](CN4CCCC[C@@H]34)[C@H]2C1 | inactive |  | inactive | inactive | inactive | inactive |  | inactive | inactive | inactive | inactive | inactive | inactive | inactive | inactive |  |  | inactive |  | 
CCOC(=O)C(=O)c1csc(NC=O)n1 | inactive |  | inactive | inactive | inactive | inactive | inactive |  | inactive | inactive | inactive | inactive | inactive | inactive | inactive | inactive | inactive | inactive |  | 
C=CCOc1cc(Cl)ccc1C(=O)NCCN(CC)CC | inactive |  | inactive |  | inactive |  |  | inactive |  | inactive | inactive | inactive | inactive | inactive | inactive | inactive | inactive | inactive |  | 
CC(C)C(=O)Nc1cccc(C(F)(F)F)c1 | inactive | inactive | inactive | inactive | inactive | inactive |  | inactive | inactive | inactive | inactive | inactive | inactive | inactive | inactive | inactive | inactive |  |  | 
CCCCCCCCCCCCCCCCCCN(C)C | inactive |  | inactive |  | inactive | inactive | inactive | inactive | inactive | inactive | inactive | inactive | inactive | inactive | inactive | inactive | inactive | inactive |  | inactive
COc1cccc2sc(N)nc12 | inactive |  | inactive |  | inactive | inactive |  |  | inactive | inactive |  |  | 24.5 µM (active) |  | inactive | inactive |  | inactive |  | inactive
Nc1ccc(S(=O)(=O)NC(=O)c2ccccc2)cc1 | inactive | inactive | inactive | inactive | inactive | inactive | inactive | inactive | inactive |  | inactive | inactive | inactive | inactive | inactive | inactive | inactive |  |  | 
C[C@@H]1C[C@H]2[C@@H]3C[C@H](F)C4=CC(=O)C=C[C@]4(C)[C@@]3(F)[C@@H](O)C[C@]2(C)[C@@]1(O)C(=O)CO | inactive |  |  |  | inactive | inactive |  | inactive |  | inactive | inactive |  | 0.668 µM (active) | inactive | inactive | inactive | inactive | inactive |  | 
CN=C(NC#N)NCCSCc1csc(N=C(N)N)n1 | inactive |  | inactive | inactive | inactive |  | inactive |  | inactive | inactive | inactive | inactive | inactive | inactive | inactive |  | inactive | inactive |  | 
C=CCOc1c(Br)cc(C(C)(C)c2cc(Br)c(OCC=C)c(Br)c2)cc1Br | inactive |  |  | inactive | inactive | inactive | inactive | inactive | inactive |  | inactive | inactive | inactive | inactive | inactive |  | inactive | inactive |  | 
CCCCCCCCCCC | inactive |  |  | inactive | inactive | inactive | inactive | inactive | inactive | inactive |  | inactive | inactive | inactive | inactive | inactive |  | inactive |  | inactive
C[CH2][Ge]([Cl])([CH2]C)[CH2]C | inactive |  |  |  | inactive | inactive |  | inactive | inactive | inactive | inactive | inactive |  | inactive | inactive | inactive | inactive | inactive |  | 
